# This is a sample that favours compounds with a hit; in the whole collection about 3% have one here.
# p53ts 39C kill – p53ts cell cytotoxicity, nonpermissive temperature; H1299-p53A138V viability at 39C, ATP luminescence, 24 h; Potency, µM (titrated, usually from 46.1 µM), inactives show at the highest dose activity change, negative = cell killing, usual class: cytotoxic; hit rate 1.5% among 130,000; AID 902; note: % is set by controls: 0 for no effect and ±100 for the full control effect; nearly all actives have a fitted effect of over 55% in size
# IkB sig inh – suppresses IkB signaling in ABC-DLBCL reporter cells; Potency, µM (series often up to 57.1 µM), inactives show at the top dose IkBa stabilization activation; ABC-DLBCL IkBa-CBG/CBR dual luciferase ratio, 4 h; response scale: scaled: untreated 0%, proteasome inhibitor 100%; hit rate 0.04% among 110,000; active = well fitted curve in the direction sought with a large enough effect in the signal ratio, not every such curve was filed as active; inconclusive = small, poorly fitted or top-dose-only effect, or a change in a side signal; the % refers to the signal ratio;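 note: the direction sought is a rising ratio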
#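 Luminescence ratio of IκBα-fused green versus native red beetle luciferase in OCI-Ly3 cells, 4 h post-doxycycline with compound; red signal alone, scaled from basal (0%) to zero light (-100%), flagged nonspecific or cytotoxic effects.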
# CRE Fsk mod – alters forskolin-stimulated CRE reporter signaling in CHO cells; CHO CRE-bla reporter (cAMP response element driving beta-lactamase), forskolin EC10, beta-lactamase ratio; AID 662; Potency, µM (titrated, usually from 38.2 µM), for the others: at the highest dose activity change, negative = inhibition, actives largely listed as activators; hit rate 2.5% among 71,000; active = well fitted activation curve with a large enough effect in the signal ratio, with a control signal flat, not every such curve was filed as active; inconclusive = small, poorly fitted or top-dose-only effect, or effect the other way, or a change in a side signal; the % refers to the signal ratio; note: % of control where 0% means no effect
#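 Beta-lactamase reporter under a cAMP responsive element in CHO cells; compounds tested in titration series against EC10 NKH 477, 3 h at 37 °C. Read-out: CCF4 FRET ratio 460nm/530nm (excitation 405nm) giving %Activity, fitted to AC50.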
# Imprint erasure – inducers of genomic imprint erasure in mouse ES cells; mouse ES Peg3-LacZ reporter, beta-gal luminescence, 40 h; Potency, µM (highest dose often 60.7 µM), for inactives: at the top dose activity change, positive = activation, hits mostly activators; hit rate 0.02% among 110,000
#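 Gelatin-coated wells received 300 freshly trypsinized female ES cells with a Peg3LacZ-Neo reporter on the maternal allele, then incubated 40 hours at 37C. BetaGlo was added for 5 minutes at room temperature before a single luminescence read.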
# p53ts 32C tox – kills p53ts cells at the permissive temperature | hit rate 0.93% among 130,000 | Potency, µM (top dose mostly 46.1 µM), for inactives: at the highest dose activity change, negative = cytotoxicity, usual class: cytotoxic | H1299-p53A138V at 32C, ATP luminescence viability, 24 h;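 note: 0% = DMSO and -100% = full killing by reference compound; nearly all actives have a fitted effect of over 55% in size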
#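 ATP-content luminescence (ATPlite) read-out after 24 h compound exposure at 32C in H1299-p53A138V cells (600/well). Tested up to 46 uM. Normalized to DMSO (0%) and 100 uM tamoxifen (100% killing); Hill-fit AC50.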
# The depositor's hits bear a star; ? = inconclusive; . = no result shown; [ ] = remark or other dose. Unless noted, calls come from the whole dose curve; as a rule, active = well fitted curve in the direction sought with a large enough effect; inconclusive = small, poorly fitted or top-dose-only effect, or another doubt; inactive = no such curve, though single readings can be large; an effect the other way counts as inactive or inconclusive. Potency is the fitted concentration of half-maximal effect.
SMILES,p53ts 39C kill,IkB sig inh,CRE Fsk mod,Imprint erasure,p53ts 32C tox
CCCC(=O)Nc1ccc(NC(=O)c2ccccc2OC)cn1,-8%,0%,3%,-14%,-10%
CCc1c(C)sc2c1CCN(C(=O)Nc1cc(C)ccc1OC)C2c1ccc(F)cc1 (centres undefined),0%,1%,.,-24%[10.9 µM],0%
CCc1cccc(NC(=O)c2c(N3CCCC3=O)c3cc(C)ccc3n2C)c1,-3%,0%,.,9%[10.9 µM],13%
CCOC(=O)CSc1ccc2nnc(-c3cccs3)n2n1,10%,-2%,4µM*,-7%,-9%
CCc1ccc(C(=O)NCC2COc3ccccc3O2)o1 (centres undefined),13%,-1%,?,-1%,-3%
CCOCC(=O)Nc1c(C(=O)OCC)oc2ccccc12,-8%,-1%,10µM*,-10%,-8%
O=C(Nc1ccc2nc3n(c(=O)c2c1)CCCCC3)c1cccc(C(F)(F)F)c1,-12%,7%,.,-14%[10.9 µM],-8%
COCCN1Cc2cccc(C(=O)Nc3cc(OC)ccc3OC)c2C1=O,-4%,0%,10µM*,13%,7%
CCn1c(SCc2nc3ccccc3c(=O)[nH]2)nc2ccccc2c1=O,6%,1%,2.5µM*,-5%,1%
N#Cc1c2n(c3c(=O)n(Cc4ccc(Cl)cc4)cnc13)CCCCC2,16%,6%,3.2µM*,-21%,7%
COc1cccc(-c2nccc(NCc3cccs3)n2)c1,13µM*,2%[11.4 µM],-3%,-18%,?
O=C(Nc1cccc(O)c1)N1CCOCC1,-3%,.,.,.,-16%
c1c2c(cc3sc(N4CCOCC4)nc13)OCCO2,5µM*,?,?,-86%,3.2µM*
COc1c(C)cc(S(=O)(=O)Nc2cccc(-c3ccc(N4CCOCC4)nn3)c2)c(C)c1C,?,?,.,-10%[10.9 µM],?
CCOC(=O)Cc1c(C)nc2c(-c3cccc(Br)c3)c[nH]n2c1=O,13µM*,?,-16%,-30%,?
Nc1ncnc2nc[nH]c12.Nc1ncnc2nc[nH]c12.[Cl][Pt]([Cl])([Cl])[Cl],.,1%[11.4 µM],1%[7.6 µM],.,.
COc1ccc(CCNC(=O)Cn2nnc(-c3cccc(C(F)(F)F)c3)n2)cc1OC,20%,0%,.,-17%[10.9 µM],-7%
Cc1sc2ncnc(SCC(=O)NC(=O)NCc3ccco3)c2c1C,-9%,0%,13µM*,-19%,-15%
CC(C)c1cccc2cc3c(nc12)-c1cccc(=O)n1C3,-13%,.,?,-12%,-2%
COc1cc(-c2nnc(COc3ccc4cc(Br)ccc4c3)o2)cc(OC)c1OC,-22%,1%,2.5µM*,-17%,-9%
COc1ccc(-c2cc(C(F)(F)F)nc(SCC(=O)Nc3cc(C)on3)n2)cc1OC,-18%,0%,2µM*,-7%,-1%
CCOc1ccc(-c2cc(C(=O)NCc3ccccc3)c3c(-c4ccc(CC)cc4)[nH]nc3n2)cc1,0%,-1%,.,5%[10.9 µM],1%
COCCCN1C(=O)c2[nH]nc(-c3ccccc3O)c2C1c1ccc(Cl)cc1 (centres undefined),3%,?,-13%,-15%,33%
Nc1ccc2oc(-c3ccccc3Br)nc2c1,13µM*,2%,.,-20%[10.9 µM],13µM*
COc1ccc(CCCc2nnc(SCC(=O)Nc3ccc(C)cc3)o2)cc1,7%,4%,.,-14%[10.9 µM],-5%
SMILES,p53ts 39C kill,IkB sig inh,CRE Fsk mod,Imprint erasure,p53ts 32C tox
O=c1c(-c2cc(F)cc(F)c2)nc2cnc(N3CCNCC3)nc2n1Cc1ccc(F)cc1,?,-1%[11.4 µM],?,-47%,?
Cc1nnc(OCc2nc3ccccc3n2C)c2ccccc12,-2%,8%,2.5µM*,-9%,-12%
O=c1c2ccccc2nc(SCc2cn3ccsc3n2)n1-c1ccccc1F,2%,7%,5µM*,-27%,2%
CCc1ccccc1NC(=O)Cn1cc(C(=O)c2ccc(Cl)cc2)c(=O)c2ccc(C)nc21,-6%,0%,.,6%[10.9 µM],-5%
CC(C)Cc1cc(-c2ccco2)c(C#N)c(N)n1,-2%,-1%,1.6µM*,10%,-3%
COc1ccc(C(=O)Nc2ccc(-n3nncc3-c3ccc(OC)c(OC)c3)cc2)cc1,-8%,-2%,.,-28%[10.9 µM],9%

# Screening results: PubChem, National Center for Advancing Translational Sciences (NCATS)
